From PubChem BioAssay AID602313 (National Center for Advancing Translational Sciences (NCATS), 2012)
The campaign covered roughly 390,000 compounds. About 760 (0.19%) were called active. Not shown: some 3% with an inconclusive outcome. Calls follow the shape of the dose curve; as a rule, active = well fitted inhibition curve with a large enough effect; inconclusive = small, poorly fitted or top-dose-only effect; inactive = flat fitted curve, though single readings scatter. Many of the other results were omitted from the sample, so actives are more common in it than they were.

assay: qHTS for Inhibitors of Vif-A3F Interactions: qHTS; details: HeLa A3F-eYFP + Vif (tagged APOBEC3F with the HIV-1 protein that degrades it), YFP fluorescence increase; series mostly up to 46.1 µM; also: nearly all actives have a fitted effect of over 65% in size
Method in brief: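 Fluorescence increase (Ex 488/Em 500-530) after overnight compound treatment at 37 deg C flags inhibition of Vif-driven A3F-eYFP loss in stable HeLa A3F-eYFP/Vif cells seeded overnight beforehand.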
Potency is read from the fitted curve at half-maximal effect.

Potency, inactive:
Cc1ccc(S(=O)(=O)N(CC(=O)Nc2ccc(Cl)cc2Cl)c2ccccc2C)cc1, O=C(NCc1ccco1)C1CCCN(S(=O)(=O)c2cccc3nonc23)C1 (configuration not stated), CCCCn1c(N)c(N(CC(C)C)C(=O)c2ccc(Br)o2)c(=O)[nH]c1=O, N#Cc1nc(/C=C/c2ccc(F)cc2)oc1NCc1ccc(F)cc1, O=C(OCc1nc2ccccc2[nH]1)C1CCCCC1, CCCCN(CC)CCCNC(=O)c1nn(C)c2c1CS(=O)(=O)c1ccccc1-2, Cc1ccccc1CN1CCC(CNC(=O)c2cc3ccc4cccnc4c3[nH]2)CC1, CC1Cn2c(nnc2-c2cccs2)S1 (configuration not stated), COCCNc1nc(-c2ccccc2)nc2c1oc1ccccc12, CCCN(CCC)c1c([N+](=O)[O-])c(=O)oc2ccccc12, CCN(Cc1ccccc1)C(=O)c1cn(-c2cccc(OC)c2)c(=O)c2ccccc12, Cc1cc(NC(=O)CN2C(=O)NC(CCc3ccccc3)C2=O)no1 (configuration not stated), CC(=O)c1cccc(NC(=O)C2CCCN2S(=O)(=O)c2cccc3nsnc23)c1 (configuration not stated), O=C(Nc1ccc(Br)cc1)c1cc2nc(-c3ccccc3)cc(-c3ccccc3)n2n1, CC(OC(=O)CN1C(=O)C2CCCCC2C1=O)C(=O)Nc1ncc(Cl)cc1Cl (configuration not stated), COc1cccc(CNC(=O)c2cc(=O)[nH]c3ccc(S(=O)(=O)N4CCCCC4)cc23)c1, Cc1cc(C)cc(NS(=O)(=O)c2cc3c(cc2C)NC(=O)CO3)c1, O=C(CCS(=O)(=O)c1ccccc1)N(Cc1cccnc1)c1nc2c(F)cccc2s1, C[C@@H](Nc1nc(-c2ccccc2)nc2c1oc1ccccc12)C(=O)O, Cc1cccc(-n2c(O)c(C=Nc3ccccc3N)c(=O)[nH]c2=O)c1, Fc1ccc(CSc2nc(NCc3ccccc3)c3ccccc3n2)cc1, Cc1ccc(C(=O)C(=S)N2CCOCC2)cc1, CC1=C(c2ccc(Cl)cc2)S(=O)(=O)N=C1N1CCN(c2cc(C)ccc2C)CC1, Cc1cccc(Cn2c(SCc3ccc(C(=O)N4CCC(C)CC4)cc3)nc3ccncc32)c1

Potency, active:
C[n+]1ccc(/C=C/c2c[nH]c3ccccc23)cc1 10 µM, O=C(NC(=S)N1CCc2ccccc21)c1ccco1 11.2 µM, O=C(OC12CC3CC(CC(C3)C1)C2)c1ccc(NCc2cc(O)ccc2O)cc1 22.4 µM
